Experimental data published in PubChem BioAssay (Tox21).
Unmarked numbers belong to inactive results. Results filed as inconclusive are left out. A call without a number means that no potency is given here. Active and inactive are the calls of the source. The call rests on the fitted dose curve; in most records, active means well fitted curve in the direction sought with a large enough effect in the repeat runs; inconclusive means weak or mixed curves; inactive means no such curve, though single readings can be large; an effect the other way counts as inactive or inconclusive.

Legend:
[1] = A CellTox Green Cytotoxicity Assay to monitor cytotoxicity in HEK293 cells - 40 hour (AID 1224871); further: nearly all actives have a fitted effect of over 45% in size
In short: (§1)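 Cytotoxicity was tracked continuously in HEK293 cells by a DNA-binding dye excluded from viable cells. Compounds were transferred in DMSO 5 h after seeding; fluorescence was recorded at intervals up to 40 h.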

[2] = qHTS RealTime-Glo MT Cell Viability Assay in HEK293 cells - 16 hour (AID 1224872); further: top concentration of the series differs between compounds; nearly all actives have a fitted effect of over 50% in size
In short: (§2)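 Luminescence generated by NanoLuc from substrate produced by living HEK293 cells served as the viability signal. Each value reflects the reading at its stated time point during continuous 40 h compound exposure at 37 C.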

[3] = qHTS RealTime-Glo MT Cell Viability Assay in HepG2 cells - 8 hour (AID 1224873); further: nearly all actives have a fitted effect of over 55% in size
In short: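 HepG2 cells mixed with RealTime-Glo MT reagents (NanoLuc plus cell-permeant prosubstrate) were seeded at 600 cells/well, incubated 5 h at 37 C/5% CO2, then pinned with compounds in DMSO; nonlytic luminescence tracked viability during 40 h treatment.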

[4] = qHTS RealTime-Glo MT Cell Viability Assay in HEK293 cells - 40 hour (AID 1224874); details: RealTime-Glo luminescence; max response: stronger effect = lower value; further: nearly all actives have a fitted effect of over 50% in size; further: potency means the concentration at half of the fitted maximal effect
In short: (§3)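 Nonlytic bioluminescent viability monitoring. HEK293 at 600 cells/well with reagent; 5 h settle; compound transfer by pintool; plates held at 37 C and read at set time points.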

[5] = A CellTox Green Cytotoxicity Assay to monitor cytotoxicity in HEK293 cells - 24 hour (AID 1224875); further: series mostly up to about 77 µM; nearly all actives have a fitted effect of over 45% in size
In short: as §1

[6] = A CellTox Green Cytotoxicity Assay to monitor cytotoxicity in HepG2 cells - 16 hour (AID 1224876); further: nearly all actives have a fitted effect of over 45% in size
In short: (§4)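 Real-time, homogeneous cytotoxicity readout: dead-cell DNA staining by CellTox Green in HepG2 monolayers, fluorescence measured at timed intervals up to 40 h of continuous compound exposure.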

[7] = qHTS RealTime-Glo MT Cell Viability Assay in HepG2 cells - 32 hour (AID 1224877); further: nearly all actives have a fitted effect of over 55% in size
In short: (§5)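 Tox21 10K library screened in qHTS format on HepG2 cells carrying RealTime-Glo reagents. Compounds were added after a 5 h preincubation, and the luminescent signal from continuous culture was measured repeatedly during 40 h treatment.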

[8] = A CellTox Green Cytotoxicity Assay to monitor cytotoxicity in HepG2 cells - 24 hour (AID 1224878); further: nearly all actives have a fitted effect of over 45% in size
In short: as §4

[9] = qHTS RealTime-Glo MT Cell Viability Assay in HEK293 cells - 0 hour (AID 1224880)
In short: as §3

[10] = A CellTox Green Cytotoxicity Assay to monitor cytotoxicity in HEK293 cells - 32 hour (AID 1224881); further: nearly all actives have a fitted effect of over 40% in size
In short: as §1

[11] = A CellTox Green Cytotoxicity Assay to monitor cytotoxicity in HepG2 cells - 0 hour (AID 1224882); further: nearly all actives have a fitted effect of over 35% in size
In short: as §4

[12] = A CellTox Green Cytotoxicity Assay to monitor cytotoxicity in HepG2 cells - 32 hour (AID 1224883); further: nearly all actives have a fitted effect of over 50% in size
In short: as §4

[13] = A CellTox Green Cytotoxicity Assay to monitor cytotoxicity in HEK293 cells - 8 hour (AID 1224884); further: nearly all actives have a fitted effect of over 35% in size
In short: as §1

[14] = qHTS RealTime-Glo MT Cell Viability Assay in HepG2 cells - 16 hour (AID 1224885); further: nearly all actives have a fitted effect of over 50% in size
In short: as §5

[15] = qHTS RealTime-Glo MT Cell Viability Assay in HEK293 cells - 24 hour (AID 1224886); further: nearly all actives have a fitted effect of over 50% in size; further: potency means the concentration at half of the fitted maximal effect
In short: as §2

[16] = qHTS RealTime-Glo MT Cell Viability Assay in HEK293 cells - 8 hour (AID 1224887); further: nearly all actives have a fitted effect of over 50% in size; further: potency means the concentration at half of the fitted maximal effect
In short: as §3

[17] = A CellTox Green Cytotoxicity Assay to monitor cytotoxicity in HEK293 cells - 16 hour (AID 1224888); further: nearly all actives have a fitted effect of over 35% in size
In short: as §1

[18] = A CellTox Green Cytotoxicity Assay to monitor cytotoxicity in HepG2 cells - 8 hour (AID 1224890); further: nearly all actives have a fitted effect of over 45% in size
In short: as §4

[19] = A CellTox Green Cytotoxicity Assay to monitor cytotoxicity in HepG2 cells - 40 hour (AID 1224879); further: nearly all actives have a fitted effect of over 40% in size
In short: as §4

[20] = qHTS RealTime-Glo MT Cell Viability Assay in HepG2 cells - 0 hour (AID 1224889); further: nearly all actives have a fitted effect of over 50% in size
In short: as §5

## CN1CCC(N(Cc2ccccc2)c2ccccc2)CC1
[1]
  Potency: inactive
[2]
  Potency: inactive
[3]
  Potency: inactive
[4]
  max response: 0.452%
[5]
  Potency: inactive
[6]
  Potency: inactive
[7]
  Potency: inactive
[8]
  Potency: inactive
[9]
  outcome: inactive
[10]
  Potency: inactive
[11]
  outcome: inactive
[12]
  Potency: inactive
[13]
  Potency: inactive
[14]
  Potency: inactive
[15]
  Potency: inactive
[16]
  Potency: inactive
[17]
  Potency: inactive
[18]
  Potency: inactive

## C[C@]12CC[C@H]3[C@@H](CCC4=CC(=O)CC[C@@]43C)[C@@H]1CC[C@@H]2C(=O)O
[1]
  Potency: inactive
[3]
  Potency: inactive
[4]
  max response: 2.42%
[5]
  Potency: inactive
[6]
  Potency: inactive
[7]
  Potency: inactive
[8]
  Potency: inactive
[19]
  Potency: inactive
[9]
  outcome: inactive
[10]
  Potency: inactive
[11]
  outcome: inactive
[12]
  Potency: inactive
[13]
  Potency: inactive
[14]
  Potency: inactive
[15]
  Potency: inactive
[16]
  Potency: inactive
[17]
  Potency: inactive
[20]
  Potency: inactive

## COc1ccc(C(=O)N2CCCC2=O)cc1
[1]
  Potency: inactive
[3]
  Potency: inactive
[4]
  max response: -7.3%
[5]
  Potency: inactive
[7]
  Potency: inactive
[9]
  outcome: inactive
[10]
  Potency: inactive
[11]
  outcome: inactive
[13]
  Potency: inactive
[14]
  Potency: inactive
[15]
  Potency: inactive
[16]
  Potency: inactive
[17]
  Potency: inactive
[18]
  Potency: inactive

## Clc1ccccc1N1CCNCC1
[1]
  Potency: inactive
[3]
  Potency: inactive
[4]
  max response: 7.31%
[5]
  Potency: inactive
[6]
  Potency: inactive
[8]
  Potency: inactive
[19]
  Potency: inactive
[9]
  outcome: inactive
[10]
  Potency: inactive
[11]
  outcome: inactive
[12]
  Potency: inactive
[13]
  Potency: inactive
[14]
  Potency: inactive
[15]
  Potency: inactive
[16]
  Potency: inactive
[17]
  Potency: inactive
[18]
  Potency: inactive

## COP(N)(=S)Oc1ccccc1C(=O)OC(C)C (stereo unspecified)
[1]
  Potency: inactive
[2]
  Potency: inactive
[4]
  max response: -8.89%
[5]
  Potency: inactive
[6]
  Potency: inactive
[7]
  Potency: inactive
[8]
  Potency: inactive
[19]
  Potency: inactive
[9]
  outcome: inactive
[10]
  Potency: inactive
[12]
  Potency: inactive
[14]
  Potency: inactive
[15]
  Potency: inactive
[16]
  Potency: inactive
[17]
  Potency: inactive
[20]
  Potency: inactive
[18]
  Potency: inactive

## C[C@H]1CCC[C@H](O)CCCCCc2cc(O)cc(O)c2C(=O)O1
[1]
  Potency: inactive
[3]
  Potency: inactive
[4]
  Potency: 24.7 µM (active)
[5]
  Potency: inactive
[6]
  Potency: inactive
[7]
  Potency: inactive
[8]
  Potency: inactive
[9]
  outcome: inactive
[10]
  Potency: inactive
[11]
  outcome: inactive
[13]
  Potency: inactive
[14]
  Potency: inactive
[15]
  Potency: 34.9 µM (active)
[16]
  Potency: 27.7 µM (active)
[20]
  Potency: inactive
[18]
  Potency: inactive

## O=[N+]([O-])c1cccc(O)c1
[1]
  Potency: inactive
[3]
  Potency: inactive
[4]
  max response: 4.13%
[5]
  Potency: inactive
[6]
  Potency: inactive
[7]
  Potency: inactive
[8]
  Potency: inactive
[19]
  Potency: inactive
[9]
  outcome: inactive
[10]
  Potency: inactive
[12]
  Potency: inactive
[13]
  Potency: inactive
[14]
  Potency: inactive
[15]
  Potency: inactive
[16]
  Potency: inactive
[20]
  Potency: inactive
[18]
  Potency: inactive

## CC1CCC(=O)O1 (stereo unspecified)
[1]
  Potency: inactive
[3]
  Potency: inactive
[4]
  max response: -22.6%
[5]
  Potency: inactive
[6]
  Potency: inactive
[7]
  Potency: inactive
[8]
  Potency: inactive
[19]
  Potency: inactive
[9]
  outcome: inactive
[10]
  Potency: inactive
[11]
  outcome: inactive
[12]
  Potency: inactive
[13]
  Potency: inactive
[14]
  Potency: inactive
[15]
  Potency: inactive
[16]
  Potency: inactive
[17]
  Potency: inactive
[20]
  Potency: inactive
[18]
  Potency: inactive
